Inhibition data for six compounds are collected here from ChEMBL document CHEMBL1961873, “Compounds: GSK PKIS; Assays: Nanosyn kinase panel” (2012).

In test [1] the target is T1, 3-phosphoinositide-dependent protein kinase 1 (Homo sapiens) (UniProt O15530).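 Also: values are mean inhibition of PDK1.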
T1 sequence (whole entry): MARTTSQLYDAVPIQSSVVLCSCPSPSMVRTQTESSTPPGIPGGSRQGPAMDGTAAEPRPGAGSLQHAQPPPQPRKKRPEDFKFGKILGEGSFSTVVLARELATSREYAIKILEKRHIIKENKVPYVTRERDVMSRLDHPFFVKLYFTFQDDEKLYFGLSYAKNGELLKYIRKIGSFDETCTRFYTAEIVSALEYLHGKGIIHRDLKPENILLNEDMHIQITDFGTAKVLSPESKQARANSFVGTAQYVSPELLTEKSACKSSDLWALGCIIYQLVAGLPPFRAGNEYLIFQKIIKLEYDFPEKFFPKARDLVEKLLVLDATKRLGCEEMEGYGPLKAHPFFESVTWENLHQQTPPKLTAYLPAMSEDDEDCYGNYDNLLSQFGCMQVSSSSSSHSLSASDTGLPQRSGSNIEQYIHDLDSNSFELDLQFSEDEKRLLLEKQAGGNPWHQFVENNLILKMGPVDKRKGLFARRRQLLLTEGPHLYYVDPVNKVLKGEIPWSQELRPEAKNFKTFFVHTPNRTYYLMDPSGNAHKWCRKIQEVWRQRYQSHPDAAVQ
The note with it: at 0.1 µM.

Test [2] has as its target cAMP-dependent protein kinase catalytic subunit alpha (Homo sapiens) (UniProt P17612). The note with it: at 0.1 µM.
The target is the same in test [3]. The note with it: at 1 µM.
Test [4] addresses Protein kinase C alpha type (Homo sapiens) (UniProt P17252). The note with it: at 0.1 µM.
Test [5] shares this target. The note with it: at 1 µM.
The target in test [6] is Protein kinase C beta type (Homo sapiens) (UniProt P05771). The note with it: at 0.1 µM.
Test [7] has the same target. The note with it: at 1 µM.
For test [8], the target named is Protein kinase C eta type (Homo sapiens) (UniProt P24723). The note with it: at 0.1 µM.
Test [9] shares this target. The note with it: at 1 µM.
Test [10] addresses Protein kinase C gamma type (Homo sapiens) (UniProt P05129). The note with it: at 0.1 µM.
For test [11] the target is unchanged. The note with it: at 1 µM.
Test [12] addresses T2, Protein kinase C iota type (Homo sapiens) (UniProt P41743).
T2 sequence (whole entry): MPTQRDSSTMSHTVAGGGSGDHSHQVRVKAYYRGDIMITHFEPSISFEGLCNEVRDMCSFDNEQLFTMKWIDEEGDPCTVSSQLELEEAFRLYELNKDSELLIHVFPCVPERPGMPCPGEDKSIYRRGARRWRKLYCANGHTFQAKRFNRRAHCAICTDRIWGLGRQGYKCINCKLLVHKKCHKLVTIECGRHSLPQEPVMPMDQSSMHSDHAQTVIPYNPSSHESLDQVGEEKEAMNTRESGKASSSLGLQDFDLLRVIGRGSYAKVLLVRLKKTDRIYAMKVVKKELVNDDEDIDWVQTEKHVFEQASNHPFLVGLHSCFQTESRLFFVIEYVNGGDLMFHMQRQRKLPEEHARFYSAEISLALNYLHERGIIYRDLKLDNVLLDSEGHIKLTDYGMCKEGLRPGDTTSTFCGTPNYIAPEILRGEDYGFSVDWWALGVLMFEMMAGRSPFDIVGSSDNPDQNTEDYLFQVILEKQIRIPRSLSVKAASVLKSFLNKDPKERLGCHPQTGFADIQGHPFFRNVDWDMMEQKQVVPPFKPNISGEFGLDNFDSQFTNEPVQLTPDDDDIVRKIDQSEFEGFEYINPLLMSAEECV
The note with it: at 0.1 µM.

The target of test [13] is T2, Protein kinase C iota type (Homo sapiens). The note with it: at 1 µM.
Test [14] addresses Protein kinase C theta type (Homo sapiens) (UniProt Q04759). The note with it: at 0.1 µM.
For test [15] the target is unchanged. The note with it: at 1 µM.
The target of test [16] is Protein kinase C beta type (Homo sapiens) (UniProt P05771). The note with it: at 0.1 µM. This is another data set of the same source.
Test [17] has the same target. The note with it: at 1 µM. The source holds these as a separate data set.
Test [18] has as its target T3, Serine/threonine-protein kinase D1 (Homo sapiens) (UniProt Q15139).
T3 sequence (whole entry): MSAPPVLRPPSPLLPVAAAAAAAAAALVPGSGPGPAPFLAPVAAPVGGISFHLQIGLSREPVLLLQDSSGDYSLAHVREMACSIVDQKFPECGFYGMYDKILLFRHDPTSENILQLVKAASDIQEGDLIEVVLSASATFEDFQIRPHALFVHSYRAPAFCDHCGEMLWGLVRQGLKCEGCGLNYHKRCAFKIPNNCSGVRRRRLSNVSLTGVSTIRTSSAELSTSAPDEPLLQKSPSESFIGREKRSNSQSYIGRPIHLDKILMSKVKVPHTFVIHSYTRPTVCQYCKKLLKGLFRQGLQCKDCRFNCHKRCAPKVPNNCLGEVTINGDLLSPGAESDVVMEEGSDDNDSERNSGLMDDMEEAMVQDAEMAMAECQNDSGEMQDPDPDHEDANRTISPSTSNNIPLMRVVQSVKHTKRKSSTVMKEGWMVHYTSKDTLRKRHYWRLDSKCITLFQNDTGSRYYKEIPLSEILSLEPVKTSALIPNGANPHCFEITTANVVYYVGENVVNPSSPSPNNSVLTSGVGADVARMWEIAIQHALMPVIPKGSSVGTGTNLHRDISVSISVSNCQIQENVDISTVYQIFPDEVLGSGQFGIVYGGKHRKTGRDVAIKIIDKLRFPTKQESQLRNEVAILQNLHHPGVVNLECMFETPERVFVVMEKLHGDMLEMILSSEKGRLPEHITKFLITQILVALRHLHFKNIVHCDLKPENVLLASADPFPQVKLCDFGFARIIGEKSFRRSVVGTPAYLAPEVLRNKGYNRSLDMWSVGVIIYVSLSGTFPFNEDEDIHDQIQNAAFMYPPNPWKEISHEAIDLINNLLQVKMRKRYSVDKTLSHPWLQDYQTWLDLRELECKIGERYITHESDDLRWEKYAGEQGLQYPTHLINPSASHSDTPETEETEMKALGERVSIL
The note with it: at 0.1 µM.

The target of test [19] is T3, Serine/threonine-protein kinase D1 (Homo sapiens). The note with it: at 1 µM.
Test [20] addresses T4, Serine/threonine-protein kinase D2 (Homo sapiens) (UniProt Q9BZL6).
T4 sequence (whole entry): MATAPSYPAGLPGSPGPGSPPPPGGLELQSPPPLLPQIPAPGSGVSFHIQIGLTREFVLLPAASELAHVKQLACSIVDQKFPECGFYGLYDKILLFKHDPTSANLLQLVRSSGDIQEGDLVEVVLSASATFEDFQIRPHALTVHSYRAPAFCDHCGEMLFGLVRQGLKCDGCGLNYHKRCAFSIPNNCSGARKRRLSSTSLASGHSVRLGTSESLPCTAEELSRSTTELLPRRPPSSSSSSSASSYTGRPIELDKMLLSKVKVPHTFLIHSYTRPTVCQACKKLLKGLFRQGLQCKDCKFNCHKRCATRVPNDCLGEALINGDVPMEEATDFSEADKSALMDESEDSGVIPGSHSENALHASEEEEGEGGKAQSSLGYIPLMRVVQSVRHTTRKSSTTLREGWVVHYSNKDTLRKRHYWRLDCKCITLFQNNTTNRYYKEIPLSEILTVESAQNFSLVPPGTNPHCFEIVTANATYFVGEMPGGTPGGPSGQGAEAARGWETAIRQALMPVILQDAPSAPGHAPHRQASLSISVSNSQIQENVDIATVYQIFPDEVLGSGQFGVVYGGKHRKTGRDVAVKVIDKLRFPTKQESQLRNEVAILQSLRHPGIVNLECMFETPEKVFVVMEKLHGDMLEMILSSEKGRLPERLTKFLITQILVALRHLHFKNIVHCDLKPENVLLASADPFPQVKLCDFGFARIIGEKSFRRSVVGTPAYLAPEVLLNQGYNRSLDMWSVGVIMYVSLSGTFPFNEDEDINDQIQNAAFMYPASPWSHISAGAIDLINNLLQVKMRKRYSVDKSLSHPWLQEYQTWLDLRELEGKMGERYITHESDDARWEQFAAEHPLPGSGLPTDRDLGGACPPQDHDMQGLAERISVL
The note with it: at 0.1 µM.

Molecules are shown by their SMILES. “And” between values parts separate entries of the source, which are not always exact repeats. Equal values may be shown once.

Protein kinase C eta type (Homo sapiens), sequence (P24723 whole entry): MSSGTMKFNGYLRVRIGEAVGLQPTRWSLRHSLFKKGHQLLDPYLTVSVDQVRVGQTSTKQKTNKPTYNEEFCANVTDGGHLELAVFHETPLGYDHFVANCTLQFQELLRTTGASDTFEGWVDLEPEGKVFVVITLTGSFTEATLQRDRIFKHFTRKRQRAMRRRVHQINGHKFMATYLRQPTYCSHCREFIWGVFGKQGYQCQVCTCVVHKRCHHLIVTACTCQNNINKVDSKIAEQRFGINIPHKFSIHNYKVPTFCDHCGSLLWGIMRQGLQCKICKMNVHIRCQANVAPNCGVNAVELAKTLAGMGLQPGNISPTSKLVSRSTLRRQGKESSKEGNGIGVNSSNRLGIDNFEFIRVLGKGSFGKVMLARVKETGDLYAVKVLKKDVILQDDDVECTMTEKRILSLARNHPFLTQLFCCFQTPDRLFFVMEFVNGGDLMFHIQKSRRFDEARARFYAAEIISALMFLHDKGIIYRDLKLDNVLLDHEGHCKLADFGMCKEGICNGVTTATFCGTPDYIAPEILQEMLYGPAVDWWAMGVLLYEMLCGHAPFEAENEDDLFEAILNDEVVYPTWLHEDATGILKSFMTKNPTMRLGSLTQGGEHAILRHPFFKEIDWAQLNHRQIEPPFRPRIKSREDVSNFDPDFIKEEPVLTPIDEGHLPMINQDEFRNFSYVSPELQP
Protein kinase C beta type (Homo sapiens), sequence (P05771 2-671 limits assumed): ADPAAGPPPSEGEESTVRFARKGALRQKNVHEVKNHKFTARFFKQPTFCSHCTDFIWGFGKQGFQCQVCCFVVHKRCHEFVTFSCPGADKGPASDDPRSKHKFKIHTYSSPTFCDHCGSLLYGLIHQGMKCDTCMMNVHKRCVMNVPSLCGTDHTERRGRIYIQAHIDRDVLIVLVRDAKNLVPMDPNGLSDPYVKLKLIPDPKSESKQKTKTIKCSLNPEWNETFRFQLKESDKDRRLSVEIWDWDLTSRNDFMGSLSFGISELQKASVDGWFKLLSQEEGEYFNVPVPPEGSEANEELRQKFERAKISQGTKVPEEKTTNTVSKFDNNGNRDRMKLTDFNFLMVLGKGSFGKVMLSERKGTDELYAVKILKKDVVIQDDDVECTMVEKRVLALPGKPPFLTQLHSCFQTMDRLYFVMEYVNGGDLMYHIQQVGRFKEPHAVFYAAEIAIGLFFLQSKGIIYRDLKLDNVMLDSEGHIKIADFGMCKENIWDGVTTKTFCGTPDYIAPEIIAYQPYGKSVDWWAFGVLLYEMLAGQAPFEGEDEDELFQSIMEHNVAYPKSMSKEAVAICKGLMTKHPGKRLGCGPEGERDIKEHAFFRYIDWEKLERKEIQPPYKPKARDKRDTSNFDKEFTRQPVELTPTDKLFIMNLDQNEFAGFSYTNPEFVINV
Protein kinase C theta type (Homo sapiens), sequence (Q04759 whole entry, looked up): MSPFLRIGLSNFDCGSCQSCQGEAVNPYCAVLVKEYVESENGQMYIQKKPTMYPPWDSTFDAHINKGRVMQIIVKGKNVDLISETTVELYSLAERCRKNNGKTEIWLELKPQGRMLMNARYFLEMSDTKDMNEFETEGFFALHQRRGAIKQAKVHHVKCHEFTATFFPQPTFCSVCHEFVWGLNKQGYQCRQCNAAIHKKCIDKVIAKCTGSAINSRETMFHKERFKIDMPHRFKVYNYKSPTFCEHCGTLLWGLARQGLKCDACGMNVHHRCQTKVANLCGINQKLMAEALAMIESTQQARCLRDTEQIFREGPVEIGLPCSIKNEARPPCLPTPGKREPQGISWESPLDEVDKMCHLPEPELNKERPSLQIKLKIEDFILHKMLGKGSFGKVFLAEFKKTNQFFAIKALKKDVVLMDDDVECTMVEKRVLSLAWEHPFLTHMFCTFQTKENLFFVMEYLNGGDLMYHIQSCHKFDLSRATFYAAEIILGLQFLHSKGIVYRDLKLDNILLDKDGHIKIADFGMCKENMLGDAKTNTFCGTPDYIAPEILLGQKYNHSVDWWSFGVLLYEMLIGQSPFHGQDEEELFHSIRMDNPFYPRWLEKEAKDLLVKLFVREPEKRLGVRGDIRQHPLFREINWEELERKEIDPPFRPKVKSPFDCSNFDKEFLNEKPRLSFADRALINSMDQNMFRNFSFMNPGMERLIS

Usually inhibition stands for the drop in the measured response relative to a control, in per cent. As for `CS(=O)(=O)Nc1ccc(-c2ccc3c(NC(=O)C4CC4)n[nH]c3c2)cc1`, the inhibition is 2.46% in [1]; 1.42% in test [2]; 1.85% in test [3]; 1.17% in test [4]; 1.78% in [5]; -0.7% in test [6]. Also, the inhibition in test [7] was found to be 0.21%; in test [8], 4.05%; in test [9], 1.11%; in [10] it was 2.49%; in test [11], 4.43%; in test [12], 0.75%. Besides, the inhibition is 3.13% in [13]; 1.56% in test [14]; -0.36% in [15]; 1.18% in [16]; 1.78% in [17]; 2.7% in test [18]. Moreover, the inhibition in test [19] stood at 4.68%; in [20], 3.14%.

In the case of `CN1CCN(Cc2ccc(-c3cc4ncnc(Nc5ccc(OCc6cccc(F)c6)c(Cl)c5)c4s3)o2)CC1`, the inhibition in test [1] is 14.8% and 0.07%; in test [2], 1.2% and 3.28%; in test [3] it was 5.56% and 3.03%; in test [4] it was 0.64% and 0.88%; in test [5], 1.87% and 2.52%; in [6], -1.25% and 0.04%. Besides, the inhibition in test [7] is 0.12% and 3.28%; in test [8], 4.86% and 6.13%; in test [9], 3.75% and 6.04%; in test [10], 0.69% and 2.55%; in [11] it was 1.46% and 6.95%; in test [12] it was 1.42% and 1.16%. Also, the inhibition in test [13] is 1.76% and 1.19%; in [14] it was 1.25% and 2.92%; in test [15], 0.89% and 4.95%; in test [16] it was 0.98% and 1.08%; in [17], 2.27% and 3.9%; in [18] it was 3.21% and 5.57%. Besides, the inhibition is 6.44% and 7.02% in test [19]; 2.14% and 5.13% in test [20].

For `Cc1ccc(-c2cc3c(NC(=O)C4CC4)ncnc3o2)cc1`, the inhibition in [1] is 1.92%; in test [2], 1.76%; in test [3], 1.5%; in test [4] it was 0.9%; in [5], 0.92%; in test [6] it was 2.14%. In addition, the inhibition was 2.41% in test [7]; 2.1% in test [8]; 1.62% in test [9]; 2.91% in [10]; 2.25% in test [11]; 2.54% in test [12]. Moreover, the inhibition in test [13] is 2.8%; in test [14], 2.02%; in test [15] it was 1.79%; in test [16] it was 5.24%; in test [17], 0.65%; in test [18], 3.45%. Also, the inhibition is 6.06% in test [19] and 4.1% in test [20].

Consider `COc1cccc(Nc2nccc(-c3cnn4ncccc34)n2)c1`, for which the inhibition in test [1] came to 2.46%; in test [2], 1.16%; in test [3], 6.04%; in test [4], 6.2%; in test [5], 43.4%; in test [6], 0.55%. Moreover, the inhibition in test [7] was 5.61%; in test [8], 2.46%; in [9] it was 7.69%; in [10], -1.41%; in test [11], 9.31%; in [12], -1.42%. Besides, the inhibition is -1.07% in [13]; 0.2% in [14]; 4.75% in test [15]; 0.37% in test [16]; 7.43% in test [17]; 4.01% in test [18]. The inhibition in test [19] was found to be 38.2%; in [20], 2.78%.

As to `CS(=O)(=O)CCNCc1ccc(-c2ccc3ncnc(Nc4ccc(OCc5ccccc5)cc4)c3c2)o1`, the inhibition in [1] came to 1.7%; in test [2] it was 2.17%; in [3], 2.45%; in test [4], 0.5%; in test [5] it was 1.49%; in test [6], 1.41%. The inhibition worked out at 0.21% in [7]; 3.12% in [8]; 3.6% in [9]; 2.13% in test [10]; 3.26% in test [11]; 1.61% in [12]. The inhibition in [13] worked out at 1.87%; in test [14], 1.49%; in test [15], 2.01%; in test [16], 0.51%; in [17] it was 0.86%; in test [18] it was 3.17%. Besides, the inhibition turned out to be 4.08% in [19] and 2.78% in [20].

Regarding `COC(=O)Nc1nc2cc(Oc3ccc(NC(=O)Nc4ccccc4)cc3)ccc2[nH]1`, the inhibition is 1.31% in test [1]; 2.49% in test [2]; 2.15% in test [3]; -0.02% in [4]; 0.51% in test [5]; 1.53% in test [6]. For the same compound, the inhibition is 2.12% in [7]; 2.8% in test [8]; 6.1% in test [9]; 0.41% in test [10]; 4.89% in [11]; -0.48% in test [12]. Besides, the inhibition in test [13] was -0.69%; in test [14], 1.38%; in [15] it was 2.87%; in test [16], 0.28%; in [17] it was 0.72%; in test [18], 2.86%. Besides, the inhibition in test [19] came out at 3.15%; in test [20] it was 2.3%.
